Each structure is given as a SMILES string. This is part of a sample that, as a whole, favours compounds with a hit. Of some 83,000 tested, about 20% had one in any assay.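 The test compound was applied at a single concentration to cells in 96-well plates for 48 hours, and percent growth was recorded.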 Values without a mark were called inactive. Activity calls are given as the source filed them. Rule for the calls: active = growth percent below 10; inactive = the rest.

This is an account of results in PubChem BioAssay (NCI).

Assay in all cases: NCI-60 one-dose screen, 48 h (100 = growth as untreated, 0 = no growth, -100 = all killed)
Assay [1] concerns SK-MEL-2 melanoma. To be noted: 10 µM unless noted.
For assay [2], the system named is EKVX NSCLC. To be noted: 10 µM unless noted.
Assay [3] deals with SN12C renal. To be noted: 10 µM unless noted.
Assay [4] has as its system UO-31 renal. To be noted: 10 µM unless noted.
In assay [5] the test system is TK-10 renal. To be noted: 10 µM unless noted.
The subject of assay [6] is ACHN renal. To be noted: 10 µM unless noted.
In assay [7] the test system is CAKI-1 renal. To be noted: 10 µM unless noted.
The test system of assay [8] is A498 renal. To be noted: 10 µM unless noted.
Assay [9] has as its system CCRF-CEM leukemia. To be noted: 10 µM unless noted.
The subject of assay [10] is MOLT-4 leukemia. To be noted: 10 µM unless noted.
For assay [11], the system named is SR leukemia. To be noted: 10 µM unless noted.
The subject of assay [12] is RPMI-8226 leukemia. To be noted: 10 µM unless noted.
Assay [13] relates to OVCAR-8 ovarian. To be noted: 10 µM unless noted.
In assay [14] the test system is OVCAR-5 ovarian. To be noted: 10 µM unless noted.
Assay [15] concerns SK-OV-3 ovarian. To be noted: 10 µM unless noted.
For assay [16], the system named is OVCAR-3 ovarian. To be noted: 10 µM unless noted.
Assay [17] has as its system HS 578T breast. To be noted: 10 µM unless noted.
Assay [18] concerns NCI/ADR-RES ovarian. To be noted: 10 µM unless noted.
Assay [19] concerns IGROV1 ovarian. To be noted: 10 µM unless noted.
The test system of assay [20] is OVCAR-4 ovarian. To be noted: 10 µM.

`COc1ccc2c3ccnc(C(F)(F)F)c3n(CCCCN)c2c1`: the growth was 55.3% in [1]; 45.7% in assay [2]; 51.6% in assay [3]; 13.4% in assay [4]; 61.3% in assay [5]; 26.8% in assay [6]. In addition, the growth was 29.6% in assay [7]; 17% in [8]; 72.7% in assay [9]; 51% in assay [10]; 26.9% in assay [11]; 31.3% in assay [12]. For the same compound, the growth was 46.1% in [13]; 54.8% in assay [14]; 53.3% in assay [15]; 47.3% in [16]; 44.9% in assay [17]; 64.9% in assay [18].

On to `Fc1ccc(NC(=S)c2ccccc2)cc1`, for which the growth in assay [1] is 98.3%; in assay [2], 97.5%; in assay [3], 103%; in assay [4], 88.9%; in assay [5], 94.5%; in assay [6], 102%. Also, the growth in [7] is 89.8%; in [8] it was 72.8%; in assay [9], 94.6%; in assay [10] it was 99.9%; in [11] it was 102%; in assay [12] it was 89%. The growth is 102% in assay [13]; 94.5% in [14]; 117% in assay [15]; 106% in assay [19]; 101% in assay [17].

`CC(C)C1=NOC(=O)C1=Cc1cn(-c2ccco2)nc1-c1ccccc1`: the growth was 113% in assay [1]; 99.6% in assay [2]; 87.4% in assay [3]; 71.5% in [4]; 110% in [5]; 92.3% in [6]. Besides, the growth in [7] was 73.8%; in [8] it was 98.6%; in [10] it was 20.7%; in [11], -2.02% (active); in assay [12], 6.57% (active); in [13], 80.5%. Further, the growth in assay [14] was 114%; in assay [20], 94.6%; in assay [15], 102%; in assay [19] it was 90.2%; in assay [16], 90.6%; in assay [17], 96.1%. Also, in assay [18], the growth was 98%.

Turning to `CC1(C)CC[C@]2(C(=O)O)CC[C@]3(C)C(=CC[C@@H]4[C@@]5(C)C/C(=C/c6cccnc6)[C@H](O)C(C)(C)[C@@H]5CC[C@]43C)[C@@H]2C1`, the growth is -29.9% [100 µM] (active) in [1]; 0.843% [100 µM] (active) in [2]; 6.59% [100 µM] (active) in [3]; -57.6% [100 µM] (active) in assay [4]; 1.87% [100 µM] (active) in assay [5]; 2.77% [100 µM] (active) in assay [6]. The growth in assay [7] is 5.69% [100 µM] (active); in assay [8] it was 23.9% [100 µM]; in assay [9], 1.37% [100 µM] (active); in assay [10], 4.37% [100 µM] (active); in [11] it was 37.3% [100 µM]; in assay [12], -12% [100 µM] (active). Besides, the growth in assay [13] is 13.2% [100 µM]; in assay [14], -2.1% [100 µM] (active); in assay [15], 1.32% [100 µM] (active); in [19], 2.18% [100 µM] (active); in assay [16] it was -14.6% [100 µM] (active); in assay [17] it was 3% [100 µM] (active). Moreover, in assay [18], the growth is 3.8% [100 µM] (active).

With `COc1ccccc1S(=O)Nc1ccccc1` (centres undefined), the growth in [1] is 82.5%; in [2] it was 106%; in assay [3], 94.4%; in assay [4] it was 85.9%; in [5], 101%; in assay [6] it was 107%. For the same compound, the growth in [7] is 98.2%; in [8], 82.9%; in assay [9] it was 93.6%; in assay [10], 103%; in assay [11] it was 82.7%; in assay [12], 99.9%. The growth was 94.2% in [13]; 110% in assay [20]; 105% in assay [15]; 107% in [19]; 107% in assay [16]; 82% in [17]. Besides, in [18], the growth is 105%.

For `CCCCCn1c(C)cc(/C=C\c2ccc3cc(C)ccc3[n+]2C)c1C`, the growth in assay [1] was -81.9% (active); in assay [2] it was -47.9% (active); in [3], -90.3% (active); in assay [4], -61.4% (active); in assay [5], -57.6% (active); in assay [6] it was -89.3% (active). For the same compound, the growth in [7] was -80.3% (active); in assay [8], -46% (active); in assay [9], -13.3% (active); in assay [10], 7.02% (active); in assay [11], 9.57% (active); in assay [12], -43.5% (active). Also, the growth is -69.5% (active) in [13]; 12% in assay [14]; -84% (active) in assay [19]; -72.7% (active) in assay [16]; -24.4% (active) in assay [17]; 59.1% in assay [18].

`C=C(C)[C@@H]1CC[C@]2(C)[C@H](CC=C3[C@@H]4[C@@H](C)[C@H](C)CC[C@]4(C(N)=O)CC[C@]32C)[C@@]1(C)CCC#N`: the growth was -62.5% [100 µM] (active) in [1]; 11.8% [100 µM] in [2]; -75.7% [100 µM] (active) in assay [3]; -91.5% [100 µM] (active) in assay [4]; -10.2% [100 µM] (active) in assay [5]; -1.6% [100 µM] (active) in assay [6]. Also, the growth in assay [7] is 6.4% [100 µM] (active); in assay [8], -33.6% [100 µM] (active); in assay [9], -7.62% [100 µM] (active); in [10], -1.01% [100 µM] (active); in assay [11] it was 30.2% [100 µM]; in [12], -21.1% [100 µM] (active). Further, the growth in assay [13] was 3.49% [100 µM] (active); in assay [14] it was 1.03% [100 µM] (active); in assay [15], 5.31% [100 µM] (active); in [19], 7.81% [100 µM] (active); in [16] it was -53.6% [100 µM] (active); in assay [17], 5.08% [100 µM] (active). The growth in assay [18] is -32% [100 µM] (active).
